# According to PubChem BioAssay (NCATS):
# Records with an inconclusive call do not appear. Entries that show only a call come without a potency. A number with no mark means an inactive call. Activity calls are given as the source filed them. Calls follow the shape of the dose curve; as a rule, active = well fitted inhibition curve with a large enough effect; inconclusive = small, poorly fitted or top-dose-only effect; inactive = flat fitted curve, though single readings scatter.
# Assays:
# [1] = qHTS profiling for inhibitors of Plasmodium falciparum proliferation (AID 504749); also: nearly all actives have a fitted effect of over 60% in size; conditions: P. falciparum in erythrocytes, SYBR Green DNA, 72 h
# Summary of the method: (§1)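 P. falciparum-infected erythrocytes (0.3% parasitemia, 2.5% hematocrit) incubated with compound 72 h at 37 C, 5% CO2. Parasite DNA detected by SYBR Green after lysis, overnight at room temperature; normalised to 0.29 uM artemisinin and DMSO.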
# 7G8 = assay: as above; conditions: P. falciparum in erythrocytes, SYBR Green DNA, 72 h; series mostly up to 28.7 µM
# Summary of the method: as §1
# C2A = assay: as above; conditions: P. falciparum in erythrocytes, SYBR Green DNA, 72 h; series mostly up to 28.7 µM
# Summary of the method: as §1
# CP185 = assay: as above; conditions: P. falciparum in erythrocytes, SYBR Green DNA, 72 h; series mostly up to 28.7 µM
# Summary of the method: as §1
# CP238 = assay: as above; conditions: P. falciparum in erythrocytes, SYBR Green DNA, 72 h; series mostly up to 28.7 µM
# Summary of the method: as §1
# AA1029 = assay: as above; conditions: P. falciparum in erythrocytes, SYBR Green DNA, 72 h; series mostly up to 28.7 µM
# Summary of the method: as §1
# AS120 = assay: as above; conditions: P. falciparum in erythrocytes, SYBR Green DNA, 72 h; series mostly up to 28.7 µM
# Summary of the method: as §1
# ATS189 = assay: as above; conditions: P. falciparum in erythrocytes, SYBR Green DNA, 72 h; series mostly up to 28.7 µM
# Summary of the method: as §1
# ATS95 = assay: as above; conditions: P. falciparum in erythrocytes, SYBR Green DNA, 72 h; series mostly up to 28.7 µM
# Summary of the method: as §1
# CP191 = assay: as above; conditions: P. falciparum in erythrocytes, SYBR Green DNA, 72 h; series mostly up to 28.7 µM
# Summary of the method: as §1
# CP192 = assay: as above; conditions: P. falciparum in erythrocytes, SYBR Green DNA, 72 h; series mostly up to 28.7 µM
# Summary of the method: as §1
# CP194 = assay: as above; conditions: P. falciparum in erythrocytes, SYBR Green DNA, 72 h; series mostly up to 28.7 µM
# Summary of the method: as §1
# CP201 = assay: as above; conditions: P. falciparum in erythrocytes, SYBR Green DNA, 72 h; series mostly up to 28.7 µM
# Summary of the method: as §1
# CP203 = assay: as above; conditions: P. falciparum in erythrocytes, SYBR Green DNA, 72 h; series mostly up to 28.7 µM
# Summary of the method: as §1
# CP211 = assay: as above; conditions: P. falciparum in erythrocytes, SYBR Green DNA, 72 h; series mostly up to 28.7 µM
# Summary of the method: as §1
# CP217 = assay: as above; conditions: P. falciparum in erythrocytes, SYBR Green DNA, 72 h; series mostly up to 28.7 µM
# Summary of the method: as §1
# CP237 = assay: as above; conditions: P. falciparum in erythrocytes, SYBR Green DNA, 72 h; series mostly up to 28.7 µM
# Summary of the method: as §1
# CP247 = assay: as above; conditions: P. falciparum in erythrocytes, SYBR Green DNA, 72 h; series mostly up to 28.7 µM
# Summary of the method: as §1
# CP215 = assay: as above; conditions: P. falciparum in erythrocytes, SYBR Green DNA, 72 h; series mostly up to 28.7 µM
# Summary of the method: as §1
# 3D7 = assay: as above; conditions: P. falciparum in erythrocytes, SYBR Green DNA, 72 h; series mostly up to 28.7 µM
# Summary of the method: as §1
# [2] = at 28.7 µM (top of the series), parasite line A
# [3] = at 28.7 µM (top of the series), parasite line B
# Potency is read from the fitted curve at half-maximal effect.
structure (smiles),measurement,setting,value
O=C1CSC2(CCN(CCCN3c4ccccc4Sc4ccc(Cl)cc43)CC2)N1,"activity, negative = inhibition",[1]; [2],-17.8%
same,"activity, negative = inhibition",[1]; [3],-28.1%
same,Potency,7G8,11.2 µM (active)
same,Potency,C2A,inactive
same,Potency,CP185,inactive
same,Potency,CP238,inactive
O=S(=O)(O)O,"activity, negative = inhibition",[1]; [2],-14.8%
same,"activity, negative = inhibition",[1]; [3],2.3%
same,Potency,7G8,inactive
same,Potency,AA1029,inactive
same,Potency,AS120,inactive
same,Potency,ATS189,inactive
same,Potency,ATS95,inactive
same,Potency,C2A,inactive
same,Potency,CP185,inactive
same,Potency,CP191,inactive
same,Potency,CP192,inactive
same,Potency,CP194,inactive
same,Potency,CP201,inactive
same,Potency,CP203,inactive
same,Potency,CP211,inactive
same,Potency,CP217,inactive
same,Potency,CP237,inactive
same,Potency,CP238,inactive
same,Potency,CP247,inactive
CCCCC(=O)O[C@]1(C(=O)CO)[C@H](C)C[C@H]2[C@@H]3CCC4=CC(=O)C=C[C@]4(C)[C@@]3(F)[C@@H](O)C[C@@]21C,Potency,7G8,8.91 µM (active)
same,Potency,AA1029,inactive
same,Potency,ATS189,inactive
same,Potency,ATS95,inactive
same,Potency,C2A,inactive
same,Potency,CP185,inactive
same,Potency,CP191,inactive
same,Potency,CP192,inactive
same,Potency,CP194,inactive
same,Potency,CP201,inactive
same,Potency,CP211,inactive
same,Potency,CP215,inactive
same,Potency,CP217,inactive
same,Potency,CP237,inactive
same,Potency,CP238,inactive
same,Potency,CP247,inactive
C=C1C(=CC=C2CCC[C@@]3(C)[C@@H]2CC[C@H]3[C@H](C)CCCC(C)C)C[C@@H](O)C[C@@H]1O,Potency,3D7,11.2 µM (active)
same,Potency,7G8,10 µM (active)
same,Potency,AA1029,inactive
same,Potency,C2A,10 µM (active)
same,Potency,CP191,11.2 µM (active)
same,Potency,CP192,inactive
same,Potency,CP194,inactive
same,Potency,CP201,inactive
same,Potency,CP203,inactive
same,Potency,CP211,inactive
same,Potency,CP215,inactive
CC(=O)Oc1cc(C)c(OC(C)=O)c2ccccc12,Potency,3D7,8.91 µM (active)
same,Potency,7G8,5.01 µM (active)
same,Potency,AS120,10 µM (active)
same,Potency,C2A,11.2 µM (active)
same,Potency,CP192,10.7 µM (active)
CCCCC(CC)COC(=O)CC(C(=O)OCC(CC)CCCC)S(=O)(=O)O (configuration not stated),Potency,CP192,inactive
same,Potency,CP194,inactive
same,Potency,CP201,inactive
same,Potency,CP203,inactive
same,Potency,CP211,inactive
same,Potency,CP215,inactive
Cc1c(C)c2c(c(C)c1O)CC[C@@](C)(CCC[C@@H](C)CCC[C@@H](C)CCCC(C)C)O2,"activity, negative = inhibition",[1]; [3],18%
same,Potency,3D7,inactive
same,Potency,7G8,inactive
same,Potency,AA1029,inactive
same,Potency,ATS189,inactive
same,Potency,ATS95,inactive
same,Potency,C2A,inactive
same,Potency,CP185,inactive
same,Potency,CP191,inactive
same,Potency,CP192,inactive
same,Potency,CP194,inactive
same,Potency,CP201,inactive
same,Potency,CP203,inactive
same,Potency,CP211,inactive
same,Potency,CP215,inactive
same,Potency,CP217,inactive
same,Potency,CP237,inactive
same,Potency,CP238,inactive
same,Potency,CP247,inactive
COc1cc(-c2ccc(-[n+]3nc(-c4ccccc4)nn3-c3ccc([N+](=O)[O-])cc3)c(OC)c2)ccc1-[n+]1nc(-c2ccccc2)nn1-c1ccc([N+](=O)[O-])cc1,Potency,[1]; parasite line A,10 µM (active)
same,Potency,[1]; parasite line B,11.2 µM (active)
same,Potency,3D7,11.2 µM (active)
same,Potency,7G8,11.2 µM (active)
same,Potency,AA1029,11.2 µM (active)
same,Potency,C2A,11.2 µM (active)
same,Potency,CP185,10 µM (active)
same,Potency,CP191,11.2 µM (active)
same,Potency,CP192,19 µM (active)
same,Potency,CP201,16.9 µM (active)
same,Potency,CP211,13.5 µM (active)
same,Potency,CP247,11.2 µM (active)
CCOc1ccc(N=Nc2ccc(N)cc2N)cc1,"activity, negative = inhibition",[1]; [3],14.7%
same,Potency,3D7,inactive
same,Potency,AA1029,inactive
same,Potency,AS120,inactive
same,Potency,ATS95,inactive
same,Potency,C2A,inactive
same,Potency,CP185,inactive
same,Potency,CP191,inactive
same,Potency,CP192,inactive
same,Potency,CP194,inactive
same,Potency,CP201,inactive
same,Potency,CP203,inactive
same,Potency,CP211,inactive
same,Potency,CP215,inactive
same,Potency,CP217,inactive
same,Potency,CP237,inactive
same,Potency,CP238,inactive
CC1(C)C(C=C(Cl)Cl)C1C(=O)OCc1cccc(Oc2ccccc2)c1 (configuration not stated),"activity, negative = inhibition",[1]; [2],-2.63%
same,"activity, negative = inhibition",[1]; [3],-6.77%
same,Potency,3D7,inactive
same,Potency,AA1029,inactive
same,Potency,AS120,inactive
same,Potency,ATS189,inactive
same,Potency,ATS95,inactive
same,Potency,C2A,inactive
same,Potency,CP185,inactive
same,Potency,CP191,inactive
same,Potency,CP192,inactive
same,Potency,CP194,inactive
same,Potency,CP201,inactive
same,Potency,CP203,inactive
same,Potency,CP211,inactive
same,Potency,CP215,inactive
same,Potency,CP217,inactive
same,Potency,CP237,inactive
same,Potency,CP238,inactive
same,Potency,CP247,inactive
O=S(=O)(O)c1cc(O)c2c(N=Nc3ccc(Nc4ccccc4)c4c(S(=O)(=O)O)cccc34)cc(S(=O)(=O)O)cc2c1,Potency,3D7,inactive
same,Potency,AA1029,inactive
same,Potency,ATS189,inactive
same,Potency,ATS95,inactive
same,Potency,C2A,inactive
same,Potency,CP237,inactive
same,Potency,CP238,inactive
CC(C)N=c1cc2n(-c3ccc(Cl)cc3)c3ccccc3nc-2cc1Nc1ccc(Cl)cc1,"activity, negative = inhibition","[1]; at 12.8 µM (top of the series), parasite line A",-13.2%
same,"activity, negative = inhibition","[1]; at 12.8 µM (top of the series), parasite line B",-1.3%
same,Potency,7G8,3.98 µM (active)
same,Potency,AA1029,inactive
same,Potency,AS120,inactive
same,Potency,ATS189,inactive
same,Potency,ATS95,inactive
same,Potency,C2A,inactive
same,Potency,CP185,inactive
same,Potency,CP191,inactive
same,Potency,CP194,inactive
same,Potency,CP201,inactive
same,Potency,CP211,inactive
same,Potency,CP215,inactive
same,Potency,CP217,inactive
same,Potency,CP238,inactive
same,Potency,CP247,inactive
O=C(Nc1ccc(Br)cc1)c1cc(Br)c(Br)s1,Potency,[1]; parasite line A,10 µM (active)
same,Potency,7G8,10 µM (active)
same,Potency,CP203,16.9 µM (active)
C[C@H]1C[C@H]2[C@@H]3CCC4=CC(=O)C=C[C@]4(C)[C@@]3(F)[C@@H](O)C[C@]2(C)[C@@]1(O)C(=O)CO,"activity, negative = inhibition",[1]; [2],15.5%
same,"activity, negative = inhibition",[1]; [3],5.52%
same,Potency,3D7,inactive
same,Potency,AA1029,inactive
same,Potency,AS120,inactive
same,Potency,ATS189,inactive
same,Potency,ATS95,inactive
same,Potency,C2A,inactive
same,Potency,CP185,inactive
same,Potency,CP191,inactive
same,Potency,CP192,inactive
same,Potency,CP194,inactive
same,Potency,CP201,inactive
same,Potency,CP211,inactive
same,Potency,CP215,inactive
same,Potency,CP217,inactive
same,Potency,CP237,inactive
same,Potency,CP238,inactive
same,Potency,CP247,inactive
